Inconclusive results are not listed. Calls of active or inactive are those of the source. Unless noted, the call rests on the fitted dose curve; in most records, active means well fitted curve in the direction sought with a large enough effect; inconclusive means small, poorly fitted or top-dose-only effect, or another doubt; inactive means no such curve, though single readings can be large; an effect the other way counts as inactive or inconclusive.
Experiments:
[1] = target: Lysosomal acid glucosylceramidase (Homo sapiens) (UniProt P04062); assay: Glucocerebrosidase-p2 (AID 348; in the data active means potency below about 10 µM; further: potency means the concentration at half of the fitted maximal effect); conditions: purified GBA, blue fluorogenic substrate, 40 min
Outline: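 Compounds titrated from 0.6 nM upwards against 0.2 nM enzyme in pH 5.9 citric acid/KH2PO4, taurocholate, tween-20; blue fluorogenic substrate 80 uM, 40 min room temperature, stopped and read Ex 365/Em 440 for AC50.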

[2] = target: Cytochrome P450 1A2 (Homo sapiens) (UniProt P05177); assay: p450-cyp1a2 (AID 410; calls by dose curve; further: potency means the concentration at half of the fitted maximal effect); conditions: recombinant CYP1A2, luciferin-ME demethylation, luminescence; series mostly up to 57 µM
Outline: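 Luminescent readout of luciferin formed from Luciferin-ME by human CYP1A2; data normalized against complete inhibition by 57 uM furafylline. Enzyme 20nM, substrate 100uM at Km, 100mM KPO4 buffer, 60 min reaction at room temperature.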

[3] = NFAT Signaling Pathway (AID 444; active means well fitted curve in either direction with a large enough effect, not every such curve was filed as active;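 further: carbachol stimulus at about its EC50 of 1 µM final; on the % scale 0 is the no-effect control and ±100 the full control effect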); conditions: Jurkat NFAT-bla M1, carbachol, beta-lactamase ratio, 5 h; at 7.69 µM (top of the series) unless noted
Outline: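 Jurkat cells carrying an NFAT-driven β-lactamase reporter and co-transfected muscarinic M1 receptor were treated with compound plus carbachol (1 uM final, an EC50 level) for 5 h at 37 °C. CCF4 loading followed for 1 h at RT; 460/530 nm ratio gave %activity.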

[4] = Stat Signaling Pathway (AID 446; active means well fitted curve in either direction with a large enough effect, not every such curve was filed as active;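 further: ME-180 cervical cancer cells given 40 pM IL-6 alongside compound; SIE-controlled beta-lactamase reporter measured as 460/530 nm FRET emission ratio; on the % scale 0 is the no-effect control and ±100 the full control effect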); conditions: ME-180 SIE beta-lactamase reporter, IL-6 stimulated, 5 h; at 7.69 µM (top of the series) unless noted
Outline: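 ME-180 cells carrying a SIE-driven beta-lactamase reporter are stimulated with 40 pM IL-6 for 5 h at 37C in the presence of compound. The 460/530 nm FRET substrate ratio is read after 2.5 h at RT. Data are normalised to 300 pM IL-6 and to 125 nM JAK inhibitor controls.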

[5] = target: Glucocorticoid receptor (Homo sapiens) (UniProt P04150); assay: GR-GFP Redistribution (AID 450;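 active means compounds whose dose series gives a full or clear partial fitted curve of increased nuclear translocation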; further: potency means the concentration at half of the fitted maximal effect); conditions: U2OS GR-GFP nuclear translocation, laser cytometry, 2 h
[6] = target: Glucocorticoid receptor (Homo sapiens) (UniProt P04150); assay: GR-EFC Redistribution (AID 451; calls by dose curve; further: potency means the concentration at half of the fitted maximal effect); conditions: CHO-K1 GR-EFC translocation, beta-gal luminescence, 2 h
Outline: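 CHO-K1 cells stably expressing nuclear-localized β-gal enzyme acceptor and GR fused C-terminally to the enzyme donor fragment; ligand-driven nuclear translocation restores β-gal by complementation. Compounds titrated up to 46 uM final, 2 h at 37 °C; luminescence read.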

[7] = target: Mitogen-activated protein kinase 10 (Mus musculus) (UniProt Q61831); assay: JNK3 AlphaScreen Assay (AID 530; active means well fitted curve in either direction with a large enough effect, not every such curve was filed as active;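 further: kinase came from lysate of stimulated human HepG2 cells; signal reports phosphorylation of biotinylated GST-cJun 1-79 at Ser73 with 10 µM ATP; on the % scale 0 is the no-effect control and ±100 the full control effect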); conditions: JNK3 lysate, c-Jun phosphorylation; series mostly up to 57.1 µM
Outline: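 Inhibitors reduce antibody binding to phosphorylated biotin-cJun, lowering AlphaScreen luminescence. Lysates from HepG2 cells pre-activated by IL-1beta plus TNF-alpha supplied JNK3; compounds were titrated.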

[8] = target: 3',5'-cyclic-AMP phosphodiesterase 4B (Homo sapiens) (UniProt Q07343); assay: qHTS Assay for Inhibitors of PDE-IV (AID 607; active means well fitted activation curve with a large enough effect in the main read-out, with a control signal flat, not every such curve was filed as active; further: % of control where 0% means no effect); conditions: HEK293 ACTOne CNG channel cells, membrane potential fluorescence; series mostly up to 22.9 µM
Outline: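 HEK293 ACTOne cells with CNG channel (1000/well), endogenous PDE4; membrane potential dye, compounds up to 22.9 uM final. Fluorescence Ex 535/Em 590; RO 20-1724 (100 uM final) as reference.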

[9] = target: Cytochrome P450 3A4 (Homo sapiens) (UniProt P08684); assay: qHTS Assay for Inhibitors and Substrates of Cytochrome P450 3A4 (AID 884); conditions: recombinant CYP3A4, Luciferin-PPXE luminescence; series mostly up to 57.1 µM; further: nearly all actives have a fitted effect of over 50% in size; further: potency means the concentration at half of the fitted maximal effect
Outline: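 20 nM human CYP3A4 with 25 uM Luciferin-PPXE (at KM) in 200 mM KPO4, preincubated 10 min with compound; NADPH regeneration started a 60 min RT reaction. Luciferin detected by luminescence, normalized to 57 uM ketoconazole as full inhibition.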

[10] = target: Cytochrome P450 3A4 (Homo sapiens) (UniProt P08684); assay: qHTS Assay for Activators of Cytochrome P450 3A4 (AID 885); conditions: recombinant CYP3A4, Luciferin-PPXE luminescence, 60 min; series mostly up to 57.1 µM; further: nearly all actives have a fitted effect of over 65% in size
Outline: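 Human CYP3A4 (20 nM) with Luciferin-PPXE at 25 uM (its KM) in 200 mM KPO4; 10 min compound preincubation, then NADPH regeneration and 60 min reaction at RT. Luciferin read by luminescence; normalized to 57 uM ketoconazole full inhibition.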

[11] = target: Cytochrome P450 2C19 (Homo sapiens) (UniProt P33261); assay: qHTS Assay for Inhibitors and Substrates of Cytochrome P450 2C19 (AID 899); conditions: recombinant CYP2C19, luciferin-H EGE luminescence; series mostly up to 57.1 µM; further: nearly all actives have a fitted effect of over 60% in size; further: potency means the concentration at half of the fitted maximal effect
Outline: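 In 50mM KPO4, the reaction held 5nM enzyme and KM-level (10uM) Luciferin-H EGE; it ran 60 min at 37C after NADPH regeneration and a 10 min compound preincubation. Luminescence values were scaled to 57uM ketoconazole as complete inhibition.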

[12] = target: Dual specificity protein kinase CLK4 (Homo sapiens) (UniProt Q9HAZ1); assay: qHTS Assay for Inhibitors of CDC-like Kinase 4 (Kinase-Glo Assay) (AID 1770); conditions: recombinant Clk4, Kinase-Glo ATP depletion luminescence; series mostly up to 66.7 µM; further: nearly all actives have a fitted effect of over 65% in size; further: potency means the concentration at half of the fitted maximal effect
Outline: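 Readout: Kinase-Glo luminescence from ATP left after a 4.5 h room-temperature reaction of 25 nM Clk4 with 100 uM RS peptide and 1 uM ATP (final). Buffer: 25 mM Tris pH 7.5, 10 mM MgCl2.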

[13] = target: Dual specificity protein kinase CLK4 (Homo sapiens) (UniProt Q9HAZ1); assay: qHTS Assay for Inhibitors of CDC-like Kinase 4 (ADP-Glo Assay) (AID 1771); conditions: recombinant CLK4, ADP-Glo luminescence; series mostly up to 80 µM; further: nearly all actives have a fitted effect of over 70% in size; further: potency means the concentration at half of the fitted maximal effect
Outline: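 Luminescence from ADP-Glo reports ADP produced by 25 nM Clk4 acting on 100 uM RS repeat peptide with 1 uM ATP over 1 hr at room temperature; residual ATP is depleted before ADP is converted to ATP for detection.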

[14] = target: Ubiquitin carboxyl-terminal hydrolase 1 (Homo sapiens) (UniProt O94782); assay: Inhibitors of USP1/UAF1: Pilot qHTS (AID 504865); conditions: purified USP1/UAF1, Ub-rhodamine cleavage fluorescence; series mostly up to 54.9 µM;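 further: rhodamine fluorescence freed from ubiquitin-rhodamine substrate followed over time; top concentration of the series differs between compounds; on the % scale 0 is the no-effect control and ±100 the full control effect; nearly all actives have a fitted effect of over 35% in size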
Outline: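 1nM USP1/UAF1 + cpd, 15 min RT; start w/ Ub-Rho 150nM final; kinetic FL 480/540 nm, 6 reads q60 s. Buffer 50mM HEPES pH 7.8, 0.5mM EDTA, 1mM TCEP, 0.01% Tween-20, 0.1 mg/ml BSA.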

[15] = Primary qHTS for small molecule stabilizers of the endoplasmic reticulum resident proteome: Secreted ER Calcium Modulated Protein (SERCaMP) assay (AID 1508630); conditions: SH-SY5Y GLuc-SERCaMP (Gaussia luciferase released on ER calcium loss) secretion, thapsigargin, luminescence; series mostly up to 38.4 µM; further: on the % scale 0 is the no-effect control and ±100 the full control effect
Outline: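 GLuc-SERCaMP-expressing SH-SY5Y cells, pretreated 16 h with compound, are challenged with thapsigargin to empty ER calcium stores; after 4 h, coelenterazine is added directly to the medium and luminescence is imaged.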

[16] = target: Cytochrome P450 2D6 (Homo sapiens) (UniProt P10635); assay: qHTS Assay for Inhibitors and Substrates of Cytochrome P450 2D6 (AID 891); conditions: recombinant CYP2D6, luciferin-ME EGE luminescence; series mostly up to 57.1 µM; further: potency means the concentration at half of the fitted maximal effect; nearly all actives have a fitted effect of over 60% in size
Outline: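 Human CYP2D6 (5 nM) with 30 uM Luciferin-ME EGE (at Km) in 100 mM KPO4, compound preincubated 10 min, then NADPH regeneration system for 60 min at room temperature. Luciferin read by luminescence; normalized to 1.43 uM quinidine.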

[17] = qHTS Assay for Identification of Small Molecule Agonists for Hypoxia Response Element Signaling Pathway (AID 914; active means well fitted activation curve with a large enough effect in the signal ratio, with a control signal flat, not every such curve was filed as active; the % refers to the signal ratio; further: potency means the concentration at half of the fitted maximal effect); conditions: ME-180 HRE-bla reporter, beta-lactamase ratio, CoCl2, 17 h; activation: stronger effect = higher value
Outline: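 Cells were plated overnight, pin-dosed with compound in a titration series, co-stimulated with EC50 CoCl2 and incubated 17 hours at 37 degrees Celsius. CCF4 substrate was then loaded, and AC50 values came from the 460nm/530nm ratio.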

[18] = AP1 Signaling Pathway (AID 357; active means well fitted curve in either direction with a large enough effect, not every such curve was filed as active); conditions: ME-180 (cervical carcinoma) AP-1-bla reporter, EGF-induced, beta-lactamase ratio, 5 h; at 7.69 µM (top of the series) unless noted
Outline: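 Titration-series screen for positive or negative modulators of EC50 EGF-induced signaling in ME-180 cells carrying an AP-1-driven beta-lactamase reporter. After 5 hours at 37 degrees Celsius, CCF4 460nm/530nm emission ratio gave %Activity; AC50 values derived.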

[19] = target: Dual specificity protein kinase CLK4 (Homo sapiens) (UniProt Q9HAZ1); assay: qHTS Assay for Inhibitors of CDC-like Kinase 4 (ADP-FP Assay) (AID 1795); conditions: Transcreener ADP fluorescence polarization; series mostly up to 50 µM;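 further: recombinant human CLK4 phosphorylating RS repeat peptide at 1 µM ATP; on the % scale 0 is the no-effect control and ±100 the full control effect; nearly all actives have a fitted effect of over 60% in size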
Outline: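 FP readout: Orange Transcreener ADP2 tracer (4 nM) plus ADP antibody, read after 30 min at room temperature. Kinase step: 6.25 nM Clk4, 100 uM RS peptide, 1 uM ATP, pH 7.5, 1 h.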

Chain of Cytochrome P450 1A2 (Homo sapiens) (P05177 whole entry, looked up): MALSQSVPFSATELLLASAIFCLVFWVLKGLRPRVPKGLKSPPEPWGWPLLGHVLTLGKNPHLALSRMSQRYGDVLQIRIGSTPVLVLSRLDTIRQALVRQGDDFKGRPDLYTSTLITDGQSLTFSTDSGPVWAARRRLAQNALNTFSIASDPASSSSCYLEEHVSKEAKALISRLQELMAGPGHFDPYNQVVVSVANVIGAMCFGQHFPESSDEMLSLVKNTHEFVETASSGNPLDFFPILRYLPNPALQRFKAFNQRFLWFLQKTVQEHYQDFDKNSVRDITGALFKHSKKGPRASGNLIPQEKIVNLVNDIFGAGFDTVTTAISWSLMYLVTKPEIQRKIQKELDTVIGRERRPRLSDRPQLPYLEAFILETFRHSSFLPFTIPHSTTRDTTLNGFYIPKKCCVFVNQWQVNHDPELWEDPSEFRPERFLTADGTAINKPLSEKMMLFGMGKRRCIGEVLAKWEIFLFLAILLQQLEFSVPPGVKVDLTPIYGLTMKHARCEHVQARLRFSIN
Chain of Cytochrome P450 2C19 (Homo sapiens) (P33261 whole entry, looked up): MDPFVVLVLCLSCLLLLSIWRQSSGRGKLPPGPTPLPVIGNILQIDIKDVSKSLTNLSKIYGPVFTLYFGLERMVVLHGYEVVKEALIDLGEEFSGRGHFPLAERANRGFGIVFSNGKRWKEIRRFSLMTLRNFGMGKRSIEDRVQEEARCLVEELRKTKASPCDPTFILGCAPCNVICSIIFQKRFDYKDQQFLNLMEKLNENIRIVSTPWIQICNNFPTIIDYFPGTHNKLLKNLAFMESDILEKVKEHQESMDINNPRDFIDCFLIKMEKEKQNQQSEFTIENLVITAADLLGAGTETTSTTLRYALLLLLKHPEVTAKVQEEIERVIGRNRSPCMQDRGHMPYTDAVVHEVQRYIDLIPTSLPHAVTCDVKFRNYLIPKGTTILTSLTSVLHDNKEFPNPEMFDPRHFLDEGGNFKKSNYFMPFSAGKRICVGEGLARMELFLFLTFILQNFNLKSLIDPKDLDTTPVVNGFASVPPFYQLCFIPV
Chain of Ubiquitin carboxyl-terminal hydrolase 1 (Homo sapiens) (O94782 whole entry, looked up): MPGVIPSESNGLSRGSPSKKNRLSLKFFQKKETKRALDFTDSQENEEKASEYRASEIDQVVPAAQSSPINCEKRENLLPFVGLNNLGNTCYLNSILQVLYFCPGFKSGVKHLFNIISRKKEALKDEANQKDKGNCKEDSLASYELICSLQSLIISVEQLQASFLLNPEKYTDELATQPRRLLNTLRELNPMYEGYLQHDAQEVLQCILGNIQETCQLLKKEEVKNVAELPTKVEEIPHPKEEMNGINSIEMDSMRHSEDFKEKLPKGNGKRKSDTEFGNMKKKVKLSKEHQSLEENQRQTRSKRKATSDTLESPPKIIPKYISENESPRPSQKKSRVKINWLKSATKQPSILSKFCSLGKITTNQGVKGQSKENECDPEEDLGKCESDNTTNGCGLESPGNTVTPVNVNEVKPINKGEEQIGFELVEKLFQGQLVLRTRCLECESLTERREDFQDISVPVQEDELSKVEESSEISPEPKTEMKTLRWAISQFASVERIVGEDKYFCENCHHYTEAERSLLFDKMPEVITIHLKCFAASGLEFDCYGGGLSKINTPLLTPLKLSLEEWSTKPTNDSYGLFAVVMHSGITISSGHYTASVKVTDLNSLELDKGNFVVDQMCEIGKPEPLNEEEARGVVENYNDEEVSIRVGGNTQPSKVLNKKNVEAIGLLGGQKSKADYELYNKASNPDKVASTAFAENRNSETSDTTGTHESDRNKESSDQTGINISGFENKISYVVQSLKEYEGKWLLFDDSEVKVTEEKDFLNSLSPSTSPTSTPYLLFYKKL
Chain of Cytochrome P450 3A4 (Homo sapiens) (P08684 whole entry, looked up): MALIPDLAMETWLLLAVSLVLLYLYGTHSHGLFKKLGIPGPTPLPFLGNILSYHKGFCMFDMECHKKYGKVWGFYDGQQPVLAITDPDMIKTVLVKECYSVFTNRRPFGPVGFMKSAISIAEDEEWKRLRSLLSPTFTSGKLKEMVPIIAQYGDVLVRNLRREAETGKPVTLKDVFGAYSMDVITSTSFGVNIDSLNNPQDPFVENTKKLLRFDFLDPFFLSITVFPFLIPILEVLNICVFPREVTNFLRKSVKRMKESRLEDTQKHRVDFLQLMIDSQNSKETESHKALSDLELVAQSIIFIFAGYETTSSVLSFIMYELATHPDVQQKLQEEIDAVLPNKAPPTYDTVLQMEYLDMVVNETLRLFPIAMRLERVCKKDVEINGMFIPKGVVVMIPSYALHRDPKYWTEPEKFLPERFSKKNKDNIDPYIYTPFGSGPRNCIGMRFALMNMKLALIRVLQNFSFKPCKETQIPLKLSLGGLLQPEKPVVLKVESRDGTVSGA
Chain of Glucocorticoid receptor (Homo sapiens) (P04150 whole entry, looked up, the tested form may be a part): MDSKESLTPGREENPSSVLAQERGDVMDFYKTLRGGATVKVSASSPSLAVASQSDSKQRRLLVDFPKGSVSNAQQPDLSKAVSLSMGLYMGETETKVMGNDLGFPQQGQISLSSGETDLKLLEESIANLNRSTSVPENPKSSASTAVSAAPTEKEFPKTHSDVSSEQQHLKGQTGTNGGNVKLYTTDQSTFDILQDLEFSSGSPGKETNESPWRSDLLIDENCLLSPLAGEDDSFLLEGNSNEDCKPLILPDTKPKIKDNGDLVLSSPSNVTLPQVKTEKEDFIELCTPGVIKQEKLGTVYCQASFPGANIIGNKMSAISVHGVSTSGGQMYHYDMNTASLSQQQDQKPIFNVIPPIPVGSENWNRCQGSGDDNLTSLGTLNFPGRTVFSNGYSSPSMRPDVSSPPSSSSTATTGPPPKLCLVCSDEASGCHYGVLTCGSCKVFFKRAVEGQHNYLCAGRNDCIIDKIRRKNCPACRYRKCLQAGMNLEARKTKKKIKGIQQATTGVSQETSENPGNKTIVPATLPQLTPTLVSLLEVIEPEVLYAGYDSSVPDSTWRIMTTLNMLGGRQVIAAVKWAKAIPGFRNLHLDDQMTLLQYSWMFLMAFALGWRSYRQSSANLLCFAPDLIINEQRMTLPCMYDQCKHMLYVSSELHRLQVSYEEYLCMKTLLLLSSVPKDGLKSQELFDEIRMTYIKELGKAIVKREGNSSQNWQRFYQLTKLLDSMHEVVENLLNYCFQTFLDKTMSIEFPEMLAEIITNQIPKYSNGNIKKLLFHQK
Chain of Lysosomal acid glucosylceramidase (Homo sapiens) (P04062 whole entry, looked up): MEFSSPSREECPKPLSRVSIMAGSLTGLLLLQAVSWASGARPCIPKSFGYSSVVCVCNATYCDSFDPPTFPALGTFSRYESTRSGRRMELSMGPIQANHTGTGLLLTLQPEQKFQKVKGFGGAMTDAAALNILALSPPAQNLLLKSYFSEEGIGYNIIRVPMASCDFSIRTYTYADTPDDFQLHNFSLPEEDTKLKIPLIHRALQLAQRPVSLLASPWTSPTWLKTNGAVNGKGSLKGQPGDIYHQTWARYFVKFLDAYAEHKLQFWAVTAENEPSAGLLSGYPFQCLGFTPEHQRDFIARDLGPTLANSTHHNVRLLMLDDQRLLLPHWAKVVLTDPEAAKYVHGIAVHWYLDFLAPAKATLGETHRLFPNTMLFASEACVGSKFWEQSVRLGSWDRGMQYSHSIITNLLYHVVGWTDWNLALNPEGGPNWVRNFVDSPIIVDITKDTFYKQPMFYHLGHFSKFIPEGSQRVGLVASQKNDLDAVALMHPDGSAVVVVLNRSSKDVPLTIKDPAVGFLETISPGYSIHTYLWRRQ
Chain of Dual specificity protein kinase CLK4 (Homo sapiens) (Q9HAZ1 whole entry, looked up): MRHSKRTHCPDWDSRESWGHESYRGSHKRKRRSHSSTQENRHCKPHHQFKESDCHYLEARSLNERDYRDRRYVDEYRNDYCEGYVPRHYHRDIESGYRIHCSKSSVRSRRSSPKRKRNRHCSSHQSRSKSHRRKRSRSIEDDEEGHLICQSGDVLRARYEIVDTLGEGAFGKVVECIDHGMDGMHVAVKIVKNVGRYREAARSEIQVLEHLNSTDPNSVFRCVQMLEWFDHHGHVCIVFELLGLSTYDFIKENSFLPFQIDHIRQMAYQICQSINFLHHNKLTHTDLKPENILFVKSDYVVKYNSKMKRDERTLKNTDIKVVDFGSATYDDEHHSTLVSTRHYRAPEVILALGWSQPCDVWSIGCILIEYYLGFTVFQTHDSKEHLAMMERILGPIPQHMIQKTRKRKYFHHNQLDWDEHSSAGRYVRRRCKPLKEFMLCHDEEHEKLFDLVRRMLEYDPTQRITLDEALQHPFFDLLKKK
Chain of 3',5'-cyclic-AMP phosphodiesterase 4B (Homo sapiens) (Q07343 whole entry, looked up): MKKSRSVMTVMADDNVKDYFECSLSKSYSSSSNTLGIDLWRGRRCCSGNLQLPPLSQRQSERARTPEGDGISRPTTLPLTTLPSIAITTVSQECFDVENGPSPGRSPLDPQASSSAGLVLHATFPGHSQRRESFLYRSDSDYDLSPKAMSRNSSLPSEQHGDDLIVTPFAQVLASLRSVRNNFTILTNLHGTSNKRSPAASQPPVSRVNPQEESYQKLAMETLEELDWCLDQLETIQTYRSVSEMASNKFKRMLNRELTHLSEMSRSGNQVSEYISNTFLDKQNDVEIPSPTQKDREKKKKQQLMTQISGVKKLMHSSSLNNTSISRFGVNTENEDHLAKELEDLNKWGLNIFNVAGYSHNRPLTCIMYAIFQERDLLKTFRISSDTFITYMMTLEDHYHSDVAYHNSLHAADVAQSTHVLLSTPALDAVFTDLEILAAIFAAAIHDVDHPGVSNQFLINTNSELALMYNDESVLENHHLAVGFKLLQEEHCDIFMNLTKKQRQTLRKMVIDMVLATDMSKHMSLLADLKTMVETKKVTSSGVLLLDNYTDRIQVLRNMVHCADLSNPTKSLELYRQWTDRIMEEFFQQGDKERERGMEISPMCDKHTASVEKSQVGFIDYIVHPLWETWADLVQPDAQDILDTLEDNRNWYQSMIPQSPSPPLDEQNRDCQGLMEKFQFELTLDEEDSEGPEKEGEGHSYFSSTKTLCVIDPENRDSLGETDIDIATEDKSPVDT

COc1cccc(-c2ccc3ncnc(N(C)C)c3c2)c1
inactive: Potency [1] > 11.4 µM | activity change, negative = inhibition [3] 27.5% | activity, negative = inhibition [4] -13.9% | Potency [5] > 46 µM | Potency [6] > 46 µM | Potency [7] | Potency [8] | Potency [10] | Potency [14] | outcome [15]
active: Potency [2] 0.794 µM | Potency [9] 7.94 µM | Potency [11] 3.16 µM | Potency [12] 4.47 µM | Potency [13] 3.16 µM

CN(C)c1ccc(-c2nc(-n3ccnc3)c3ccccc3n2)cc1
inactive: activity, negative = inhibition [4] -23.3% | Potency [5] > 46 µM | Potency [6] > 46 µM | Potency [7] | Potency [8] | Potency [10] | Potency [14] | outcome [15]
active: Potency [1] 8.28 µM | Potency [2] 0.316 µM | Potency [9] 0.631 µM | Potency [16] 7.94 µM | Potency [11] 2.51 µM | Potency [12] 7.94 µM | Potency [13] 11.2 µM

CCNc1ncc2nc(-c3ccc(Cl)cc3)c(=O)n(Cc3ccc(F)cc3)c2n1
inactive: Potency [1] > 11.4 µM | activity change, negative = inhibition [3] -1.59% | Potency [5] > 9.22 µM | Potency [6] > 46 µM | Potency [7] | Potency [9] | Potency [11] | Potency [12] | Potency [13] | Potency [14] | outcome [15]
active: Potency [2] 12.6 µM | Potency [17] 0.1 µM

c1ccc(CNc2ncnc3ccc(-c4ccc5c(c4)OCO5)cc23)cc1
active: Potency [2] 0.2 µM | Potency [9] 2 µM | Potency [11] 3.16 µM | Potency [12] 0.158 µM | Potency [13] 0.178 µM
inactive: Potency [1] > 11.4 µM | activity change, negative = inhibition [3] -4.08% | activity, negative = inhibition [4] -5.81% | Potency [5] > 46 µM | Potency [6] > 46 µM | Potency [7] | Potency [10] | Potency [14] | outcome [15]

O=c1c(CCc2ccccc2)nc2cnc(N3CCOCC3)nc2n1C1CC1
inactive: Potency [1] > 11.4 µM | activity change, negative = inhibition [18] -19.2% | activity change, negative = inhibition [3] 4.06% | activity, negative = inhibition [4] 3.71% | Potency [6] > 46 µM | Potency [7] | Potency [12] | Potency [13] | Potency [14] | outcome [15]

N#Cc1ccccc1-c1ccc2ncnc(NCc3ccccc3)c2c1
inactive: Potency [1] > 11.4 µM | activity change, negative = inhibition [18] -20.7% | activity change, negative = inhibition [3] 16.5% | activity, negative = inhibition [4] 27.7% | Potency [5] > 46 µM | Potency [6] > 46 µM | Potency [7] | outcome [15]
active: Potency [12] 5.01 µM | Potency [13] 7.94 µM

Cc1nc2cnc(Nc3ccccc3)nc2n(CCc2ccccc2)c1=O
active: Potency [2] 2.51 µM
inactive: Potency [1] > 11.4 µM | activity change, negative = inhibition [18] -7.04% | activity change, negative = inhibition [3] -9.65% | activity, negative = inhibition [4] -6.93% | Potency [5] > 9.22 µM | Potency [6] > 46 µM | Potency [7] | Potency [8] | Potency [10] | Potency [12] | Potency [19] | Potency [14] | outcome [15]

From PubChem BioAssay (NCATS)
